The entries come from a sample that favours hits as a whole.
AmpC inh detg: AmpC beta-lactamase inhibition with detergent present. AmpC hydrolysis of nitrocefin, absorbance 480 nm, 0.01% Triton. 370,000 compounds, 0.041% hits. AID 485294. Potency, µM (titrated, usually from 114 µM), for the others: top-dose activity change, negative = inhibition, most hits filed as inhibitors;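 note: potency is the fitted concentration of half-maximal effect; 0% = no-compound wells and -100% = no-enzyme wells; nearly all actives have a fitted effect of over 25% in size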
Target sequence (P00811 whole entry, looked up): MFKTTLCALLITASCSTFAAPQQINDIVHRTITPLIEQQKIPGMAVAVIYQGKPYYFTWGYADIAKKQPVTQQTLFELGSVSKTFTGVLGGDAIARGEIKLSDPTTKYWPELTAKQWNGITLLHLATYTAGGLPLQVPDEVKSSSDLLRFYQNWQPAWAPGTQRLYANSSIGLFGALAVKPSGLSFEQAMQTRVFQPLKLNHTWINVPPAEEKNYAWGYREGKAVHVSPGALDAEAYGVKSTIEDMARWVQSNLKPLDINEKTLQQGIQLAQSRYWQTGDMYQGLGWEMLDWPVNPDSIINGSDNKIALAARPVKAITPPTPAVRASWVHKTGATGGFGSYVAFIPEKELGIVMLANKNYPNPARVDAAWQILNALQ
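20 mM phosphate pH 7.0 + 0.01% (detergent screen) or 0.0001% Triton X-100; 5.3 nM AmpC reagent; cpd preinc 15 min RT; nitrocefin (800 uM stock) to start; A480 q20 s × 4 min; Activity was normalised to no-enzyme and no-compound control wells.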
AMA1-RON2 inh: AMA1-RON2 (P. falciparum) interaction inhibition. AID 720542. Potency, µM (highest dose often 58.2 µM), inactives show at the top dose activity change, negative = inhibition, most hits filed as inhibitors. AlphaScreen AMA1-biotinylated RON2 peptide binding. 360,000 compounds, 0.2% hits;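 note: potency is the fitted concentration of half-maximal effect; 0% = vehicle wells and -100% = peptide control; nearly all actives have a fitted effect of over 45% in size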
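AMA1 (3D7) with his tag at 25 nM final met compounds first, then biotinylated RON2 peptide at 25 nM; detection used donor plus acceptor beads, 10 µg/mL apiece, read by AlphaScreen after 30 min at room temperature.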
Shiga inhibitor: inhibitors of Shiga toxin in Vero cells; Vero cells, Shiga toxin protein synthesis inhibition reporter; inhibition, % at 38.7 µM; 290,000 compounds, 9.2% hits; in the data active = inhibition mostly above about 28%, no sharp cut-off; inactive = mostly below about 43%; note: 0% is about no effect
CHX counter: counter-screen for Shiga toxin inhibitors: cycloheximide protein synthesis inhibition | cell reporter, cycloheximide protein synthesis inhibition counterscreen | AID 2314 | max response, % | 300,000 compounds, 12% hits; in the data active = max response mostly above about 13%, no sharp cut-off; inactive = mostly below about 14%; note: read at 38.3 µM for the half of the compounds with a filed dose; 0% is about no effect
SARS PLpro yeast: inhibitors of SARS-CoV papain-like protease in yeast | 330,000 compounds, 0.19% hits | S. cerevisiae expressing SARS-CoV PLpro, growth rescue | Potency, µM (highest dose often 32.9 µM), for the others: at the top dose activity, positive = growth rescue, actives largely listed as activators; calls by dose curve; note: potency is the fitted concentration of half-maximal effect; 0% is about no effect; nearly all actives have a fitted effect of over 55% in size
AmpC no deterg: blocks E. coli AmpC beta-lactamase in detergent-free assay; AmpC nitrocefin hydrolysis, absorbance 480 nm, 0.0001% Triton; AID 485341; Potency, µM (highest dose often 57.1 µM), for inactives: at the top dose activity change, negative = inhibition, hits mostly inhibitors; 330,000 compounds, 0.52% hits; P00811;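 note: potency is the fitted concentration of half-maximal effect; plate controls were no compound for no effect and no enzyme for full effect; nearly all actives have a fitted effect of over 20% in size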
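AmpC (5.3 nM in the dispensed reagent) in 20 mM phosphate pH 7.0 with 0.01% (detergent screen) or 0.0001% Triton X-100 was preincubated with compounds for 15 min at room temperature. Nitrocefin was then added from an 800 uM solution, and hydrolysis was followed at 480 nm.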
* hit, by the source's call; [ ] = another dose, or the depositor's remark. Unless noted, calls come from the whole dose curve; as a rule, active = well fitted curve in the direction sought with a large enough effect; inconclusive = small, poorly fitted or top-dose-only effect, or another doubt; inactive = no such curve, though single readings can be large; an effect the other way counts as inactive or inconclusive.

`O=C(NC1CCCN(Cc2ccc(Cl)cc2)C1)c1cccc(N2CCCC2=O)c1` (stereo not given) gave AmpC inh detg 2.9%, AMA1-RON2 inh -0.8%, Shiga inhibitor -30.2, CHX counter -2.1, SARS PLpro yeast 2.4% and AmpC no deterg 53.0%.
Screening Cc1ccc(Oc2ccc(C=O)cn2)cc1 returned AmpC inh detg 3.6%, AMA1-RON2 inh -2.6%, Shiga inhibitor 25.7, CHX counter 19.8, SARS PLpro yeast -1.9% and AmpC no deterg -9.0%.
Screening O=C(NN=Cc1ccc(Cl)cc1Cl)c1ccccc1 returned AMA1-RON2 inh -0.8%.
Screening Cc1ccc2oc(C(=O)N3CCC(O)(c4ccccc4)CC3)c(C)c2c1 returned AmpC inh detg 3.7%, AMA1-RON2 inh -8.5%, Shiga inhibitor 17.9, CHX counter 11.5*, SARS PLpro yeast -17.6% and AmpC no deterg 68.2%.
`CCOC(=O)[C@]12CCCC=C1N(Cc1ccc3c(c1)OCO3)C(=O)[C@H](CC(=O)NCc1cccc3ccccc13)C2` gave AMA1-RON2 inh -0.5%.
`CC(=O)N/C(N)=N/c1nc2cc(C)ccc2o1` gave AmpC inh detg -6.7%, AMA1-RON2 inh 126.2%, Shiga inhibitor 63.4*, CHX counter 36.8*, SARS PLpro yeast 0.2% and AmpC no deterg -36.2%.
Screening Cc1ccc(S(=O)(=O)N2CCOCC2)cc1NC(=O)Cn1nnc(-c2ccccc2)n1 returned AMA1-RON2 inh 2.2%.
C/C(=N\NC(=O)c1ccc(NS(=O)(=O)c2cccs2)cc1)c1ccc2c(c1)OCO2 was read as AmpC inh detg 1.5%, AMA1-RON2 inh 23.5%, Shiga inhibitor -5.5, CHX counter 7.5, SARS PLpro yeast 1.7% and AmpC no deterg 17.8µM*.
Screening CC(=O)NC(c1ccccc1)c1cc([N+](=O)[O-])c2cccnc2c1O (stereo not given) returned AmpC inh detg -10.0%, AMA1-RON2 inh -27.2%, Shiga inhibitor 16.1, CHX counter -1.7, SARS PLpro yeast 1.7% and AmpC no deterg -23.2%.
`N#Cc1ccc(Cn2c(=O)c(C#N)c3n(c2=O)CCC3)cc1` gave AmpC inh detg inconclusive, AMA1-RON2 inh 15.7%, Shiga inhibitor 55.4, CHX counter -3.5, SARS PLpro yeast 1.1% and AmpC no deterg -6.0%.
For Cc1nc(NC(=O)/C=C/c2ccco2)sc1C the results were AmpC inh detg -10.1%, AMA1-RON2 inh -12.7%, Shiga inhibitor 143.8*, CHX counter 57.3*, SARS PLpro yeast -19.8% and AmpC no deterg -16.7%.
CC(=O)Nc1nc(-c2ccc(-c3ccccc3)cc2)cs1 was read as AMA1-RON2 inh -7.5%.
For Cc1cc(C)n(CC(O)Cn2c3ccc(Cl)cc3c3cc(Cl)ccc32)c(=O)n1 (stereo not given) the results were AmpC inh detg 2.4%, AMA1-RON2 inh -14.1%, Shiga inhibitor -17.9, CHX counter -1.9, SARS PLpro yeast -2.2% and AmpC no deterg 174.9%.
O=C(Cc1sc(-c2ccccc2)nc1-c1ccccc1)Nc1ccccc1 was read as AmpC inh detg 1.9%, AMA1-RON2 inh 10.6%, Shiga inhibitor -15.6, CHX counter -2.2, SARS PLpro yeast 1.6% and AmpC no deterg -30.2%.
For O=C(NCC1CCCO1)c1cccnc1Nc1ccccc1F (stereo not given) the results were AmpC inh detg -9.8%, AMA1-RON2 inh 10.7%, Shiga inhibitor 65.4, CHX counter -2.4, SARS PLpro yeast 0.0% and AmpC no deterg -2.9%.
`Cc1ccc(NC(=O)CCn2cnc3ccccc3c2=O)c(C)c1` gave AmpC inh detg 5.1%, AMA1-RON2 inh 34.6%, Shiga inhibitor 11.9, CHX counter 0.8, SARS PLpro yeast -0.6% and AmpC no deterg 2.8%.
For COc1ccc(Cl)cc1NC(=O)C(C)n1c(=O)cc(C(F)(F)F)c2c(C)nn(C)c21 (stereo not given) the results were AmpC inh detg -4.6%.
Screening COc1ccccc1N1CCN(C(=O)c2cc(-c3ccc(C)cc3)on2)CC1 returned AmpC inh detg inconclusive, AMA1-RON2 inh -6.8%, Shiga inhibitor 54.9*, CHX counter 19.1*, SARS PLpro yeast -12.4% and AmpC no deterg 93.8%.
Screening NS(=O)(=O)c1c(Sc2ccccc2C(=O)O)ccc2ccccc12 returned AmpC inh detg -10.8%, AMA1-RON2 inh -0.9%, CHX counter 29.9*, SARS PLpro yeast 1.6% and AmpC no deterg -14.2%.
Screening COc1cc(C(=O)Nc2nc3ccccc3[nH]2)ccc1OC(F)F returned AmpC inh detg -1.2%, AMA1-RON2 inh 69.4%, Shiga inhibitor 61.9*, CHX counter 38.6*, SARS PLpro yeast 0.3% and AmpC no deterg -39.9%.
`CN(C)C=NC1=NN(c2cccc(C(F)(F)F)c2)CC1` gave AmpC inh detg 4.4%, AMA1-RON2 inh -8.1%, Shiga inhibitor 43.5*, CHX counter 43.0*, SARS PLpro yeast -16.7% and AmpC no deterg -3.4%.
For Cc1c(C(=O)Nc2ccccc2)oc2c1C(=O)CC(C)(C)C2 the results were AmpC inh detg -0.5%, AMA1-RON2 inh 0.0%, Shiga inhibitor 81.8*, CHX counter 33.0*, SARS PLpro yeast -10.6% and AmpC no deterg -10.8%.
Screening COc1ccccc1CNC(=O)C(=O)c1cn(CC(=O)N2CCCC2)c2ccccc12 returned AmpC inh detg -12.2%, AMA1-RON2 inh -11.0%, Shiga inhibitor 62.0*, CHX counter 19.6*, SARS PLpro yeast -1.3% and AmpC no deterg 113.8%.
For S=C(NCC1CCCO1)n1nnc2ccccc21 (stereo not given) the results were AmpC inh detg -12.6%, AMA1-RON2 inh -6.0%, Shiga inhibitor -1.3, CHX counter 30.7*, SARS PLpro yeast -4.6% and AmpC no deterg -5.2%.
C=C1c2ccccc2NC(=O)N1c1ccc(OC)cc1 was read as AmpC inh detg 2.1%, AMA1-RON2 inh 27.5%, Shiga inhibitor 36.0, CHX counter 12.2*, SARS PLpro yeast -1.1% and AmpC no deterg -8.6%.
Screening NC(=O)CSc1nc2sc(-c3ccccc3)cc2c(=O)n1N returned AmpC inh detg -11.0%, AMA1-RON2 inh -2.7%, Shiga inhibitor 33.8, CHX counter 26.3*, SARS PLpro yeast 2.6% and AmpC no deterg -35.9%.

Screening results (PubChem)
